Source: PubChem (several laboratories)
Shown is part of a subset that was picked to be rich in hits.
DAT uptake mod: modulates human dopamine transporter uptake under cocaine | LLC-PK1 hDAT cells, [14C]-dopamine uptake with cocaine IC80; actives deviate in either direction | AID 449768 | actives 1.3% (n = 110,000) | B-score at 10 µM;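 active = Z score or B-score, a plate-position-corrected score, falls beyond the plate's 99.7% confidence bounds, in either direction; inactive = both scores lie inside the 99.7% bounds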
D1 mod: allosteric modulators of human D1 dopamine receptor. P21728. HEK293 D1, CRE-luciferase, dopamine EC30 potentiation; actives deviate in either direction. B-score at 10 µM. actives 5.9% (n = 58,000). AID 641;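 active = luminescence count or its row- and column-corrected plate score outside the 99.7% band of the plate's sample wells, on either side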
Mac1 fbg enh: CD11b/CD18-fibrinogen binding enhancement; K562 CD11b/CD18 adhesion to fibrinogen, ATPlite luminescence; activation, % at 10 µM; actives 0.07% (n = 93,000);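 active = 10 µM primary screen giving 50% or more activity, confirmed by 40% or more on retest at that dose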
Mac1 fbg inh: blocks human CD11b/CD18 adhesion to fibrinogen; P05107+P11215; K562 CD11b/CD18 adhesion to fibrinogen, ATPlite luminescence; Mn2+ added to activate the integrin; inhibition, % at 10 µM; actives 0.54% (n = 93,000); AID 1497;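 active = primary inhibition of 50% or more at 10 µM, then 40% or more on retest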
FAK inh: blocks human focal adhesion kinase activity. inhibition, %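 (tested at 7 µM)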. AID 727. actives 0.84% (n = 97,000). biochemical FAK kinase activity assay; in the data active = inhibition above about 19%
PTK2B oligo ant: Pyk2 (human) oligomerization antagonism | Q14289 | Q293 cells, Pyk2 FERM NanoBiT luminescence; hits give low values | z-score (the deposit names both 25 µM and 10 µM) | actives 0.83% (n = 99,000);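 active = Z-score of -3 or lower, scaled per plate to the spread of control and sample wells; inactive = z-score above -3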;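 note: negative z-score means lost luminescence so less FERM oligomerization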
D1 mod confirm: D1 receptor (human) allosteric modulation, confirmed; shares compounds with D1 mod; HEK293 D1 CRE-luciferase, dopamine EC30 potentiation; hits give high values; luminescence at 10 µM; actives 88% (n = 2,200); AID 642;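 active = luminescence in either of two replicates above the same-plate mean plus 3 SD of the low-dose dopamine control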
D1 ag no DA: secondary test of D1 modulators: activity without dopamine; luminescence at 10 µM; actives 0.8% (n = 1,900); HEK293 D1 CRE-luciferase, luminescence, no dopamine; hits give high values; shares compounds with D1 mod; in the data active = luminescence above about 3900
Isoprot counter: counter-screen for D1 modulators: isoproterenol response in HEK293 cells; calls only at 10 µM; actives 63% (n = 2,200); shares compounds with D1 mod; HEK293 D1 CRE-luciferase, isoproterenol EC30 counter-screen;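 active = luminescence in either replicate above plate mean of wells with a partly effective reference agonist dose plus 3 SD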;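 note: isoproterenol raises cAMP through native beta-adrenoceptor Gs so signal bypasses D1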
Large screens that a line does not name were inactive (follow-up assays come after a bar, where shown).

CCOc1ccc(-c2nnc(-c3cccnc3)o2)cc1OCC	D1 mod 8.09 | D1 mod confirm 20776 | D1 ag no DA inactive | Isoprot counter active
O=C(Nc1cccc(NS(=O)(=O)c2ccc(S(=O)(=O)NC3CC3)cc2)c1)c1ccccn1	none
N#CC1=C(N)SC2(CCCCC2)SC1c1ccccc1 (configuration not stated)	D1 mod 3.17 | D1 mod confirm 6560 | Isoprot counter active
CCCCNC(=O)c1ccc2nc(-c3ccco3)c(-c3ccco3)nc2c1	D1 mod 3.85 (no result: FAK inh, PTK2B oligo ant) | D1 mod confirm 8120 | D1 ag no DA inactive | Isoprot counter inactive
COc1ccc(CNC(=O)c2c(O)c3cccc4c3n(c2=O)CCC4)cc1OC	D1 mod 6.2 (no result: FAK inh) | D1 mod confirm 10888 | D1 ag no DA inactive | Isoprot counter active
CCCCNC(=O)c1onc(CSc2ccc(F)c(F)c2)c1C(=O)NCCCC	none (no result: D1 mod, Mac1 fbg enh, Mac1 fbg inh, FAK inh, PTK2B oligo ant)
CCCc1nc2c(nnn2Cc2ccccc2)c(=O)[nH]1	D1 mod 7.11 | D1 mod confirm 11892 | D1 ag no DA inactive | Isoprot counter active
C1CCC(C23CC4CC(CC(C4)C2)C3)NC1 (configuration not stated)	none (no result: D1 mod, Mac1 fbg enh, Mac1 fbg inh)
COc1ccc(CNc2ccc(S(N)(=O)=O)cc2)c(OC)c1OC	D1 mod 5.3 | D1 mod confirm 7284 | D1 ag no DA inactive | Isoprot counter active
CN1CCN(c2nc(-c3ccco3)cc(C(F)(F)F)n2)CC1	none (no result: D1 mod)
COc1ccccc1N=CC1=C(O)CC(c2ccccc2)CC1=O (configuration not stated)	none (no result: DAT uptake mod, D1 mod, FAK inh, PTK2B oligo ant)
COc1ccc(-c2nn(C)c(=O)c3ccccc23)cc1NC(=O)Cn1nc(C)c2ccccc2c1=O	D1 mod 8.64 | D1 mod confirm 19816 | D1 ag no DA inactive | Isoprot counter active
N#Cc1ccc(-c2ccco2)nc1SCc1ccccc1	D1 mod 3.07 | D1 mod confirm 17912 | D1 ag no DA inactive | Isoprot counter inactive
CCOC(=O)c1cc2c(=O)n3ccccc3nc2n(Cc2ccco2)c1=NC(=O)c1cccnc1	none
N=c1c(S(=O)(=O)c2ccccc2)cc2c(=O)n3ccccc3nc2n1CC1CCCO1 (configuration not stated)	D1 mod 7.6 | D1 mod confirm 10760 | D1 ag no DA inactive | Isoprot counter active
COc1cc2ccccc2cc1C(=O)Nc1cccnc1	none (no result: D1 mod)
CC(=O)Nn1cc2c(c1-c1ccccc1)c(=O)n(C)c(=O)n2C	none
CCCn1c(SCC(=O)Nc2ccccc2C(=O)OC)nc2c1c(=O)n(C)c(=O)n2C	D1 mod 8.5 | D1 mod confirm 12220 | D1 ag no DA inactive | Isoprot counter active
N#CCSc1nnc(CNc2cccc(Cl)c2)o1	D1 mod 4 | D1 mod confirm inactive | Isoprot counter inactive
COc1ccc(-n2c(SCC#N)nnc2-c2ccc(NS(=O)(=O)c3ccc(C)cc3)cc2)cc1	D1 mod 9.93 (no result: FAK inh) | D1 mod confirm 21068 | D1 ag no DA inactive | Isoprot counter active
CC1=C(C/C=C(\C)CCC[C@H](C)CCC[C@H](C)CCCC(C)C)C(=O)c2ccccc2C1=O	none (no result: D1 mod, Mac1 fbg enh, Mac1 fbg inh, FAK inh, PTK2B oligo ant)
CCOC(=O)c1sc(NC(=O)c2ccc(S(=O)(=O)N3CCOCC3)cc2)cc1C	none
CCc1ccc(-n2c(=O)c3c(C)c(C(=O)N(C)C)sc3n(CC(=O)NCc3ccco3)c2=O)cc1	none (no result: D1 mod)
Cc1ccc2nc(Nc3ccccc3)c(/C=N/O)c(=O)n2c1	D1 mod 10 (no result: Mac1 fbg enh, Mac1 fbg inh) | D1 mod confirm 17088 | D1 ag no DA inactive | Isoprot counter active
CCOC(=O)C(CCSC)NC(=O)CN (configuration not stated)	D1 mod 4.76 (no result: FAK inh) | D1 mod confirm inactive | D1 ag no DA inactive | Isoprot counter inactive
CCOC(=O)N1CCC(Nc2c(NCCCN(C)Cc3ccccc3)c(=O)c2=O)CC1	none (no result: PTK2B oligo ant)
FC(F)(F)c1cccc(-c2ccc(-c3csnn3)o2)c1	D1 mod 24 | D1 mod confirm inactive | D1 ag no DA inactive | Isoprot counter inactive
COc1ccc(-c2nnc(SCC(=O)Nc3ncc(C)s3)n2-c2ccccc2)cc1OC	D1 mod 3.65 | D1 mod confirm 11512 | D1 ag no DA inactive | Isoprot counter active
Cc1ccc(S(=O)(=O)NC(CC(=O)NCC2CCCO2)c2ccco2)cc1 (configuration not stated)	none
COc1ccc(OC)c2sc(NC(=O)C3CC3)nc12	D1 mod 3.94 (no result: PTK2B oligo ant) | D1 mod confirm 10100 | Isoprot counter inactive
CCOC(=O)N1CCN(C(=O)CCCn2c(=S)[nH]c3ccccc3c2=O)CC1	D1 mod 3.1 | D1 mod confirm 8792 | D1 ag no DA inactive | Isoprot counter inactive
O=S(c1ccc2ccccc2c1)c1cnns1 (configuration not stated)	none (no result: D1 mod, Mac1 fbg enh, Mac1 fbg inh)
CC(C)CC1C(C#N)=C(N)Oc2n[nH]c(-c3ccccc3)c21 (configuration not stated)	none (no result: D1 mod, Mac1 fbg enh, Mac1 fbg inh)
COc1ccc(OC)c(CC(NC(C)=O)C(=O)NC2CCN(c3nc(C)cc(C)c3C#N)CC2)c1 (configuration not stated)	none (no result: DAT uptake mod, D1 mod, FAK inh, PTK2B oligo ant)
COc1ccc(-c2coc3cc(O)ccc3c2=O)cc1OC	D1 mod 4.56 | D1 mod confirm 9756 | D1 ag no DA inactive | Isoprot counter inactive
CS(=O)(=O)c1ccc(-c2nn[nH]n2)cc1	none
Cc1cc(C)n(-c2nc3c(c(=O)[nH]c(=O)n3C)n2C)n1	D1 mod 1.77 (no result: FAK inh) | D1 mod confirm inactive | D1 ag no DA inactive | Isoprot counter inactive
COc1ccc(C(c2nnnn2Cc2ccccc2)N2CCN(C(=O)c3ccco3)CC2)cc1OC (configuration not stated)	none (no result: D1 mod)
COc1ccc(CN2CCN(S(=O)(=O)c3ccc(NC(C)=O)cc3)CC2)cc1OC	D1 mod 5.2 | D1 mod confirm 15368 | D1 ag no DA inactive | Isoprot counter active
FC(F)(F)c1cc(-c2ccco2)nc(NCc2ccco2)n1	D1 mod 15 (no result: Mac1 fbg enh, Mac1 fbg inh) | D1 mod confirm 10384 | D1 ag no DA inactive | Isoprot counter active
O=C(Nc1ccc(OC(F)(F)F)cc1)C1CCCN(S(=O)(=O)c2cccnc2)C1 (configuration not stated)	none
Nc1nc(OCC(F)(F)F)cc(Oc2ccccc2F)n1	D1 mod 8.7, PTK2B oligo ant -3.8 | D1 mod confirm 14824 | D1 ag no DA inactive | Isoprot counter active
C=CCOc1c(CNc2ccc(S(N)(=O)=O)cc2)cccc1OC	none (no result: D1 mod, Mac1 fbg enh, Mac1 fbg inh)
Cc1cc(/C=N/NC(=O)Cn2c3ccccc3c(=O)c3ccccc32)c(C)n1-c1ccc(Cl)cc1	none (no result: DAT uptake mod, D1 mod, FAK inh, PTK2B oligo ant)
